Where “and” joins values, the source holds several entries; their conditions need not be identical. Equal values may be shown once. Inconclusive results are not listed. A call without a number means that no potency is given here. Calls of active or inactive are those of the source. Unless noted, calls follow the shape of the dose curve; as a rule, active = well fitted curve in the direction sought with a large enough effect in the repeat runs; inconclusive = weak or mixed curves; inactive = no such curve, though single readings can be large; an effect the other way counts as inactive or inconclusive.
Tests used:
[1] = qHTS assay to test for compound auto fluorescence at 535 nm (green) in HEK293 cells (AID 720680)
[2] = qHTS assay to test for compound auto fluorescence at 460 nm (blue) in HEK293 cell free culture (AID 720681)
Method in brief: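 Blue fluorescence (Ex 405/Em 460 nm, triamterene-equivalent) was read immediately after pin transfer of compound or DMSO into medium (DMEM, 10% FBS) without cells.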

[3] = qHTS assay to test for compound auto fluorescence at 535 nm (green) in HEK293 cell free culture (AID 720682)
Method in brief: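 Measurement is a direct plate read of green fluorescence (485 nm in, 535 nm out) after compound addition to serum-supplemented DMEM lacking cells, with fluorescein used to express intensities.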

[4] = qHTS assay to test for compound auto fluorescence at 590 nm (red) in HEK293 cell free culture (AID 720683)
Method in brief: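 Red-channel autofluorescence of compounds in culture medium (DMEM, 10% FBS), no cells, measured at 540/590 nm. Rose Bengal sodium is the reference fluorophore for equivalence.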

[5] = qHTS assay to test for compound auto fluorescence at 590 nm (red) in HepG2 cell free culture (AID 720684)
Method in brief: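 Cell-free; medium MEM + 10% FBS; compound or DMSO added by pintool; read Ex 540/Em 590 nm; Rose Bengal sodium as red reference fluorophore.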

[6] = qHTS assay to test for compound auto fluorescence at 460 nm (blue) in HepG2 cell free culture (AID 720685)
Method in brief: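 Cell-free plates of MEM plus 10% FBS received 23 nL compound or DMSO vehicle; blue-channel (405/460 nm) intensity scored against triamterene as reference fluorophore.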

[7] = qHTS assay to test for compound auto fluorescence at 535 nm (green) in HepG2 cell free culture (AID 720686)
[8] = target: Glucocorticoid receptor (Homo sapiens) (UniProt P04150); assay: qHTS assay to identify small molecule agonists of the glucocorticoid receptor (GR) signaling pathway (AID 720691; active = well fitted activation curve with a large enough effect in the signal ratio in the repeat runs, not every such curve was filed as active; the % refers to the signal ratio); settings: GR-bla HeLa, beta-lactamase reporter ratio, 18 h; activation: at 62.4 µM (top of the series)
Method in brief: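 Measures GR pathway activation through a GRE-beta-lactamase reporter stably integrated in HeLa cells, with 18 h compound treatment at 37 C and fluorescence detection using a FRET substrate.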

[9] = qHTS assay to identify small molecule antagonists of the glucocorticoid receptor (GR) signaling pathway - cell viability counter screen (AID 720693); also: nearly all actives have a fitted effect of over 55% in size
[10] = qHTS assay for identifying genotoxic compounds that show differential cytotoxicity against isogenic chicken DT40 cell lines with known DNA damage response pathways - wild type cell line (AID 743012); also: nearly all actives have a fitted effect of over 60% in size; also: potency is read from the fitted curve at half-maximal effect
Method in brief: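 Endpoint: CellTiter-Glo luminescence, 30 min RT. Cells: wild type DT40, 300/well. Exposure: compounds in DMSO, 40 h, 37 C/5% CO2, after ~0.5 h pre-incubation.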

[11] = qHTS assay for identifying genotoxic compounds that show differential cytotoxicity against isogenic chicken DT40 cell lines with known DNA damage response pathways - Rad54/Ku70 mutant cell line (AID 743015); also: nearly all actives have a fitted effect of over 60% in size; also: potency is read from the fitted curve at half-maximal effect
[12] = qHTS assay to identify small molecule antagonists of the androgen receptor (AR) signaling pathway - cell viability counter screen (AID 743033; also: nearly all actives have a fitted effect of over 45% in size)
[13] = qHTS assay to identify small molecule antagonists of the androgen receptor (AR) signaling pathway using the MDA cell line - cell viability counter screen (AID 743041; also: nearly all actives have a fitted effect of over 45% in size)
Method in brief: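 Viability read by CellTiter-Fluor fluorescence in the same wells as the antagonist screen, added after 15.5 h of a 16 h, 37C exposure. Human breast carcinoma MDA-kb2 AR-luc cells, compounds co-dosed with agonist R1881.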

[14] = target: Androgen receptor (Homo sapiens) (UniProt P10275); assay: qHTS assay to identify small molecule antagonists of the androgen receptor (AR) signaling pathway (AID 743035; active = well fitted inhibition curve with a large enough effect in the signal ratio in the repeat runs, not every such curve was filed as active; the % refers to the signal ratio)
Method in brief: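 R1881 agonist challenge of a HEK293 UAS-beta-lactamase AR reporter line in the presence of compound (16 h, 37C); signal taken as FRET fluorescence after 2 h with LiveBLAzer B/G substrate at room temperature.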

[15] = target: Androgen receptor (Homo sapiens) (UniProt P10275); assay: qHTS assay to identify small molecule agonists of the androgen receptor (AR) signaling pathway (AID 743036; active = well fitted activation curve with a large enough effect in the signal ratio in the repeat runs, with a control signal flat, not every such curve was filed as active; the % refers to the signal ratio)
Method in brief: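 Beta-lactamase under UAS control, stably integrated in HEK293 GripTite cells, reports receptor activation. After 16 h compound treatment, cells received FRET substrate for 2 h at room temperature before fluorescence reading.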

[16] = target: Androgen receptor (Homo sapiens) (UniProt P10275); assay: qHTS assay to identify small molecule agonists of the androgen receptor (AR) signaling pathway using the MDA cell line (AID 743040; also: nearly all actives have a fitted effect of over 20% in size)
Method in brief: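 Luciferase agonist assay: 16 h compound exposure at 37C without CO2 in MDA-kb2 AR-luc cells, whose MMTV promoter responds to both AR and GR. Luminescence measured after 30 min room-temperature incubation with ONE-Glo.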

[17] = target: Androgen receptor (Homo sapiens) (UniProt P10275); assay: qHTS assay to identify small molecule antagonists of the androgen receptor (AR) signaling pathway using the MDA cell line (AID 743042; also: nearly all actives have a fitted effect of over 55% in size)
Method in brief: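 Antagonist mode: compounds plus R1881 agonist added to MDA-kb2 AR-luc cells, incubated 16 h at 37C. Luciferase reporter luminescence quantified, with multiplexed CellTiter-Fluor readout for cell viability.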

[18] = target: Glucocorticoid receptor (Homo sapiens) (UniProt P04150); assay: qHTS assay to identify small molecule antagonists of the glucocorticoid receptor (GR) signaling pathway (AID 720692; active = well fitted inhibition curve with a large enough effect in the signal ratio in the repeat runs, not every such curve was filed as active; the % refers to the signal ratio)
Method in brief: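 Tox21 10K library screened in concentration-response for blockade of dexamethasone (5 nM final)-induced GRE-bla reporter activity in HeLa cells; 18 h treatment, fluorescence read.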

[19] = qHTS assay for identifying genotoxic compounds that show differential cytotoxicity against isogenic chicken DT40 cell lines with known DNA damage response pathways - Rev3 mutant cell line (AID 743014); also: nearly all actives have a fitted effect of over 55% in size

Sequence of Androgen receptor (Homo sapiens) (P10275 whole entry, looked up): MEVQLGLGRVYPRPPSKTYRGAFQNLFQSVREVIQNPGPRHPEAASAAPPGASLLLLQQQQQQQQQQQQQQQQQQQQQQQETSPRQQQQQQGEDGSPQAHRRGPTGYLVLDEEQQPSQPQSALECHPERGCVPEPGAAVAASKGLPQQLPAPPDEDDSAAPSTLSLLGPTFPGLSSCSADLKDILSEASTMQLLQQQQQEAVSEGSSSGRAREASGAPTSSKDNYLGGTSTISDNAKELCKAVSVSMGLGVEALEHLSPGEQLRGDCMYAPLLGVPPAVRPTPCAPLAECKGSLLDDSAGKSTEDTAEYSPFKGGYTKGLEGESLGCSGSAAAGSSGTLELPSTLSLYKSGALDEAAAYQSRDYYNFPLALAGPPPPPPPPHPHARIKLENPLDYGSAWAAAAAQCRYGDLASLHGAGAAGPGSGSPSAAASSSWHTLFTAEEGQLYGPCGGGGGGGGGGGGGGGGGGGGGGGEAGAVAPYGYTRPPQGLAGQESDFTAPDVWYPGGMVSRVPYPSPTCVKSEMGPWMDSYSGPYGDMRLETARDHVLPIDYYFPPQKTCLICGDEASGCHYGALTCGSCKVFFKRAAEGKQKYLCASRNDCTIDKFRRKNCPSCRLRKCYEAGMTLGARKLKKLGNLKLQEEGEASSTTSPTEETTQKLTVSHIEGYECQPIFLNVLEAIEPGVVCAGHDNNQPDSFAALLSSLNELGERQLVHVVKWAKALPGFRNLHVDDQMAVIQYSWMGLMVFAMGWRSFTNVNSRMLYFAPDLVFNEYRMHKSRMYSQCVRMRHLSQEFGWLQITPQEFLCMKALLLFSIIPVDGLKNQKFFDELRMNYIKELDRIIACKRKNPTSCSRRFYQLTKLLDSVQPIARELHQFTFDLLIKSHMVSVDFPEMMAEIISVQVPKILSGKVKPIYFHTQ
Sequence of Glucocorticoid receptor (Homo sapiens) (P04150 whole entry, looked up): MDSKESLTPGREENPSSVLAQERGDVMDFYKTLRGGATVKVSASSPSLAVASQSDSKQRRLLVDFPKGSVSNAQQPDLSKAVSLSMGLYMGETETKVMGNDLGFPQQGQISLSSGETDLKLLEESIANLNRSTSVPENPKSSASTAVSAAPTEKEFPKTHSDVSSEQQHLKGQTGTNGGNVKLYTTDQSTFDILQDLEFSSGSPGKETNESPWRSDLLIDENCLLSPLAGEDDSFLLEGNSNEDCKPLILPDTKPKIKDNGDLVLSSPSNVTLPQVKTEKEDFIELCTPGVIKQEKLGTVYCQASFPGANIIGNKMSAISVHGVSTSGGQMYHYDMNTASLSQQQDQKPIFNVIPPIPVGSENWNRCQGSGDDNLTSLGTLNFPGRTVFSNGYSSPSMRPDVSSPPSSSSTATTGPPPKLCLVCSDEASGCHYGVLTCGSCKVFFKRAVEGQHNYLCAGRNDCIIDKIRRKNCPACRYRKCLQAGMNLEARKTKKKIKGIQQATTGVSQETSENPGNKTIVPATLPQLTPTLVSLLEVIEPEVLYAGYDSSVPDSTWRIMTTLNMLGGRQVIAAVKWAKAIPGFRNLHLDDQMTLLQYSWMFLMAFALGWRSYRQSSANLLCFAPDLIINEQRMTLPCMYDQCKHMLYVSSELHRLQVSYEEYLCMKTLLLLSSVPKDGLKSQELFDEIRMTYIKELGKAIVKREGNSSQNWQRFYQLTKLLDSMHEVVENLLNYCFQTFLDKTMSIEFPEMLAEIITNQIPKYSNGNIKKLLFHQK

| Compound | outcome [1] | outcome [2] | outcome [3] | outcome [4] | outcome [5] | outcome [6] | outcome [7] | Potency [8] | outcome [9] | Potency [10] | Potency [11] | Potency [12] | Potency [13] | outcome [14] | Potency [15] | Potency [16] | outcome [17] | Potency [18] | Potency [19] |
| --- | --- | --- | --- | --- | --- | --- | --- | --- | --- | --- | --- | --- | --- | --- | --- | --- | --- | --- | --- |
| CCCCCC/C(C=O)=C\c1ccccc1 | inactive | inactive | inactive | inactive | inactive | inactive | inactive | inactive | inactive | inactive | inactive | inactive | inactive |  |  |  |  |  |  |
| CC1CCC(C(C)C)C(O)C1 (configuration not stated) | inactive | inactive | inactive | inactive | inactive | inactive | inactive |  | inactive | inactive | inactive | inactive | inactive | inactive | inactive | inactive | inactive |  |  |
| C=CCOC(=O)c1ccccc1C(=O)OCC=C | inactive | inactive | inactive | inactive | inactive | inactive | inactive |  | inactive | inactive | inactive | inactive | inactive |  |  |  |  |  |  |
| C=C(C)C(=O)OCCOCCOCCOC(=O)C(=C)C | inactive | inactive | inactive | inactive | inactive | inactive | inactive | inactive | inactive | inactive | inactive | inactive | inactive |  |  |  |  | inactive |  |
| CCC(O)OC(O)CC (configuration not stated) | inactive | inactive | inactive | inactive | inactive | inactive | inactive | inactive | inactive | inactive | inactive | inactive |  |  |  |  |  |  | inactive |
| CCCCCCCCCCCCc1ccccc1 | inactive | inactive | inactive | inactive | inactive | inactive | inactive |  | inactive | inactive | inactive | inactive |  |  |  |  |  |  |  |
| CCCCCOC(C)=O | inactive | inactive | inactive | inactive | inactive | inactive | inactive | inactive | inactive | inactive | inactive | inactive | inactive |  |  |  |  | inactive |  |
| O=C=NCCCCCCN=C=O | inactive | inactive | inactive | inactive | inactive | inactive | inactive |  | inactive | inactive | inactive | inactive | inactive |  |  |  |  |  |  |
| CCCC(C)=O | inactive | inactive | inactive | inactive | inactive | inactive | inactive | inactive | inactive | inactive | inactive | inactive | inactive |  |  |  |  | inactive |  |
| O=c1[nH]c(=O)n([C@H]2C[C@H](O)[C@@H](CO)O2)cc1Br | inactive | inactive | inactive | inactive | inactive | inactive | inactive |  | inactive | inactive | 11.9 µM (active) and 24.7 µM (active) | inactive | inactive |  |  |  |  |  |  |
| Cc1ccc(N(C)C)cc1 | inactive | inactive | inactive | inactive | inactive | inactive | inactive | inactive | inactive | inactive | inactive | inactive |  | inactive | inactive | inactive | inactive |  | inactive |
| CN(C)CCC(c1ccc(Cl)cc1)c1ccccn1 (configuration not stated) | inactive | inactive | inactive | inactive | inactive | inactive | inactive | inactive | inactive | inactive | inactive | inactive |  |  |  |  |  | inactive | inactive |
| Cc1ccc2oc(=O)ccc2c1 | inactive | inactive | inactive | inactive | inactive | inactive | inactive | inactive | inactive | inactive | inactive | inactive |  |  |  |  |  |  |  |
| N[C@@H](Cc1cc(I)c(Oc2cc(I)c(O)c(I)c2)c(I)c1)C(=O)O | inactive | inactive | inactive | inactive | inactive | inactive | inactive | inactive | inactive | inactive | inactive | inactive |  |  |  |  |  |  | inactive |
| CC1=CC(=O)NS(=O)(=O)O1 | inactive | inactive | inactive | inactive | inactive | inactive | inactive | inactive | inactive | inactive | inactive | inactive |  |  |  |  |  |  |  |
| CN(C)CCC(c1ccccc1)c1ccccn1 (configuration not stated) | inactive | inactive | inactive | inactive | inactive | inactive | inactive | inactive | inactive | inactive | inactive | inactive | inactive |  |  |  |  | inactive | inactive |
| CC(C)c1ccc(S(=O)(=O)O)cc1 | inactive | inactive | inactive | inactive | inactive | inactive | inactive |  | inactive | inactive | inactive | inactive | inactive |  |  |  |  |  | inactive |
| O=c1[nH]nnc2ccccc12 | inactive | inactive | inactive | inactive | inactive | inactive | inactive |  | inactive | inactive | inactive | inactive | inactive |  |  |  |  |  |  |
| CCCCCCOCCO | inactive | inactive | inactive | inactive | inactive | inactive | inactive | inactive | inactive | inactive | inactive | inactive |  |  |  |  |  | inactive | inactive |
| CCCCCCCC(=O)OC | inactive | inactive | inactive | inactive | inactive | inactive | inactive |  | inactive | inactive | inactive | inactive |  |  |  |  |  |  |  |
| COc1ccc(Nc2ccccc2)c(C)c1 | inactive | inactive | inactive | inactive | inactive | inactive | inactive | inactive | inactive | inactive | inactive | inactive |  |  |  |  |  | inactive |  |
| O=C(O)c1cc(O)c(O)c(O)c1 | inactive | inactive | inactive | inactive | inactive | inactive | inactive | inactive | inactive | 26.6 µM (active) and 30.9 µM (active) | 27.6 µM (active) | inactive |  |  |  |  |  |  |  |
| CCN(CC)c1ccc(C(=O)c2ccccc2C(=O)O)c(O)c1 | inactive | inactive | inactive | inactive | inactive | inactive | inactive | inactive | inactive |  | inactive | inactive | inactive |  |  |  |  |  | inactive |

— PubChem BioAssay (Tox21)
